# Laboratory results taken from PubChem BioAssay (EPA / NIEHS).
# Records with an inconclusive call do not appear. Activity calls are given as the source filed them. How the source made its calls: active means hit-call score of the fitted dose curve at least 0.9, where 1 is the maximum; inconclusive means response in the unintended direction; inactive means score below 0.9.
# Target: human Mitogen- and Stress-activated Protein Kinase-1 (Msk1), RPS6KA5 (gene 9252) (UniProt O75582)
# Assay: NVS_ENZ_hMsk1: NovaScreen (NVS) Enzymatic Assay for human Mitogen- and Stress-activated Protein Kinase-1 (Msk1) (AID 2283187)
# Procedure: NVS_ENZ_hMsk1 is a biochemical, single-readout assay that uses extracted gene-proteins in a cell-free assay. Measurements were taken 1 hour after chemical dosing in a 384-well plate.NVS_ENZ_hMsk1 is one of one assay component(s) measured or calculated from the NVS_ENZ_hMsk1 assay. It is designed to make measurements of enzyme activity, a form of enzyme reporter, as detected with fluorescence intensity signals by Fluorescence and electrophoretic mobility shift technology.Data from the assay component NVS_ENZ_hMsk1 was analyzed into 1 assay endpoint. This assay endpoint, NVS_ENZ_hMsk1, was analyzed in the positive analysis fitting direction relative to DMSO as the negative control and baseline of activity. Using a type of enzyme reporter, loss-of-signal activity can be used to understand changes in the enzymatic activity as they relate to the gene RPS6KA5. Furthermore, this assay endpoint can be referred to as a primary readout, because this assay has produced multiple assay endpoints where this one serves a enzymatic activity function. To generalize the intended target to other relatable targets, this assay endpoint is annotated to the kinase intended target family, where the subfamily is serine/threonine kinase.
# Binding assays used specific radioligands (tritiated, iodinated) with non-radioactive competitive displacement ligands in agonist or antagonist protocols (as indicated) and various reference compounds and inhibitors to titrate specific binding to receptors and transporters. Most enzyme assays (CYPs, kinases, phosphatases, proteases, HDACs) used recombinant protein and specific substrates (fluorescence mostly, some colorimetric and radioactive) and inhibitors, followed by a biochemical separation of substrate and product. All assays for the biochemical HTS were initially run in duplicate at a single concentration (10 uM for CYP450 assays and 25 uM for all others). Assay-chemical combinations meeting a pre-defined threshold (e.g., 30% inhibition and other criteria defined below) were then run in singleton concentration-response format with maximum concentration of 20 uM for CYPs and 50 uM for all others. Each assay was run with positive and negative controls, and concurrent controls on every plate. The follow-up (secondary) screen tested active chemical-pairs in concentration series, as well as a few additional assays not tested in the primary screen, some selected negative inactives, and several cases re-run in the concentration series for confirmatory purposes.
# human Mitogen- and Stress-activated Protein Kinase-1 (Msk1), RPS6KA5 (gene 9252), sequence (O75582 whole entry, looked up): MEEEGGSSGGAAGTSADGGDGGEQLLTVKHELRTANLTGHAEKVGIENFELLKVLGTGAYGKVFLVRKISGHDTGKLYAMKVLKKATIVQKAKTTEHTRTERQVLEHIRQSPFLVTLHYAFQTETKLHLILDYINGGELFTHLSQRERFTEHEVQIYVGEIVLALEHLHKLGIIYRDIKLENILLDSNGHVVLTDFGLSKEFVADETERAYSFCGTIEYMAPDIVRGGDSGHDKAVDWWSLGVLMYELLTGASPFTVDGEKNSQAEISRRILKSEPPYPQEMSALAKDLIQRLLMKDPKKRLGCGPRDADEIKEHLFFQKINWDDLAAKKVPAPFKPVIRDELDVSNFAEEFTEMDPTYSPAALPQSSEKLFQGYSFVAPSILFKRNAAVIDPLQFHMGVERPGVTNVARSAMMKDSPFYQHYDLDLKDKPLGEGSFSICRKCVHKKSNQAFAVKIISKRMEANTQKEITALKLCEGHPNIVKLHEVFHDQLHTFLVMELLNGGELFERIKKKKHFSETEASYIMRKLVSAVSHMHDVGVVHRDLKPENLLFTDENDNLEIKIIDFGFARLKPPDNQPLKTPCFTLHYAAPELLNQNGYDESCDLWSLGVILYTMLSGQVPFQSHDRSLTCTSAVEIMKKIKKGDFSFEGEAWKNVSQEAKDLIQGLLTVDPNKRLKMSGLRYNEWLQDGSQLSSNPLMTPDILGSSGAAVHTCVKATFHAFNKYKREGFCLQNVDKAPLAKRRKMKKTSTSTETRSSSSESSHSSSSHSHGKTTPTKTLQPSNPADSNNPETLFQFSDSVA
row,Compound,outcome
1,S=c1[nH]c2ccccc2s1,inactive
2,CN(C)C(=O)NC1(c2ccccc2)CCN(CC[C@@]2(c3ccc(F)c(F)c3)CN(C(=O)c3ccccc3)CCO2)CC1,inactive
3,COc1ccc(OC(F)(F)F)cc1CN[C@H]1CCCN[C@H]1c1ccccc1,inactive

# Target: human Phosphodiesterase 4A1 (PDE4A1), PDE4A (gene 5141) (UniProt P27815)
# Assay: NVS_ENZ_hPDE4A1: NovaScreen (NVS) Enzymatic Assay for human Phosphodiesterase 4A1 (PDE4A1) (AID 2283191)
# Outline: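 Fluorescent substrate turnover by recombinant PDE4A1 read after 1 h by mobility-shift separation. Primary duplicate screen at 25 uM; hits retested in concentration series with a 50 uM maximum, relative to DMSO.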
# human Phosphodiesterase 4A1 (PDE4A1), PDE4A (gene 5141), sequence (P27815 whole entry, looked up): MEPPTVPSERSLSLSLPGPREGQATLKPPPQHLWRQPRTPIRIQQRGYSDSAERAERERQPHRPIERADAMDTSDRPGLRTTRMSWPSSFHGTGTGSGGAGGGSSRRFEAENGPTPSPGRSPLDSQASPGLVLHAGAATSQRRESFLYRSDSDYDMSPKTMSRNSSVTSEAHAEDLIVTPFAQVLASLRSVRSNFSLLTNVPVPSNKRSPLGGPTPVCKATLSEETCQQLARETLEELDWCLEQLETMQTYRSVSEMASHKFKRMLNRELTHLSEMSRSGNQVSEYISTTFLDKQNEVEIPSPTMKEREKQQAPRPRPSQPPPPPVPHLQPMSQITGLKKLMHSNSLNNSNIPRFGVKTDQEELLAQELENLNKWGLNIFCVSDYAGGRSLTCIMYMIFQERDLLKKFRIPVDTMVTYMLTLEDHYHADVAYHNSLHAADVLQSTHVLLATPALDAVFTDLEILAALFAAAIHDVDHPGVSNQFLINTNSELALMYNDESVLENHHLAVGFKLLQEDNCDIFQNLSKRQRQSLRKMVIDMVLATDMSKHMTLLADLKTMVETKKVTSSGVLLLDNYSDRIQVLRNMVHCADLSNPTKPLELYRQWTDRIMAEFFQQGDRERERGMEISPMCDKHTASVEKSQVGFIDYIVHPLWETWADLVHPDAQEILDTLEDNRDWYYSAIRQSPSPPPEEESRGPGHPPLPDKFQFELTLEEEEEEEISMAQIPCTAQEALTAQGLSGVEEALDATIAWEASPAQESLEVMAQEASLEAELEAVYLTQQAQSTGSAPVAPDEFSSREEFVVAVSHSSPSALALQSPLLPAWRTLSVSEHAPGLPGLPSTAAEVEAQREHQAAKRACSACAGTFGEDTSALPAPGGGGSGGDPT
Compound,outcome,AC50
C/C=C/C=C/C(=O)O,inactive,–
COc1ccc(C(=O)Nc2nc3ccccc3c(NCc3ccccc3)c2C#N)cc1,–,17.7 µM (active)
CC(C)NCC(O)c1ccc(O)c(O)c1 (stereo not given),inactive,–
CCCCCCCCCCCCCCOS(=O)(=O)O,–,18.6 µM (active)
Nc1nc(Cl)nc2c1ncn2[C@H]1C[C@H](O)[C@@H](CO)O1,–,9.18 µM (active)
COc1ccc(OC(F)(F)F)cc1CN[C@H]1CCCN[C@H]1c1ccccc1,inactive,–

# Target: cAMP-dependent protein kinase catalytic subunit alpha (Homo sapiens) (UniProt P17612)
# Assay: NVS_ENZ_hPKA: NovaScreen (NVS) Enzymatic Assay for human Protein Kinase A (PKA) (AID 2283192)
# Outline: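 Cell-free kinase activity read by fluorescence after mobility-shift separation of substrate and product, 1 h post-dosing. Single-concentration duplicate screen (25 uM) preceded singleton concentration series (top 50 uM); loss of signal versus DMSO.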
row,Compound,outcome
1,CC(=O)CC(c1ccccc1)c1c(O)c2ccccc2oc1=O (stereo not given),inactive
2,S=c1[nH]c2ccccc2s1,inactive
3,O=C(Oc1ccccc1)c1cccc(C(=O)Oc2ccccc2)c1,inactive
4,COc1ccc(OC(F)(F)F)cc1CN[C@H]1CCCN[C@H]1c1ccccc1,inactive

# Target: human Phosphodiesterase 5 (PDE5), PDE5A (gene 8654) (UniProt O76074)
# Assay: NVS_ENZ_hPDE5: NovaScreen (NVS) Enzymatic Assay for human Phosphodiesterase 5 (PDE5) (AID 2283194)
# Outline: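 Screening began in duplicate at 25 uM, with actives taken into concentration-response. Enzyme activity of recombinant PDE5 toward its substrate was measured at 1 h by fluorescence mobility-shift detection, relative to DMSO controls.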
Compound,outcome,AC50
CC(C)(O)c1ccc(CNC(=O)c2cccnc2Oc2ccc(F)cc2)cc1,inactive,–
Oc1ccccc1O,inactive,–
CN(C)C(=O)NC1(c2ccccc2)CCN(CC[C@@]2(c3ccc(F)c(F)c3)CN(C(=O)c3ccccc3)CCO2)CC1,–,40 µM (active)
CC(N)=O,inactive,–
CC1(C)C(=O)NC(=O)N1CO,inactive,–
COc1ccc(OC(F)(F)F)cc1CN[C@H]1CCCN[C@H]1c1ccccc1,inactive,–

# Target: human Phosphodiesterase 10 (PDE10), PDE10A (gene 10846) (UniProt Q9Y233)
# Assay: NVS_ENZ_hPDE10: NovaScreen (NVS) Enzymatic Assay for human Phosphodiesterase 10 (PDE10) (AID 2283195)
# Outline: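 Readout is fluorescence intensity following electrophoretic mobility-shift separation, 1 h after dosing of isolated PDE10A protein. Hits meeting a preset threshold at 25 uM went to concentration series (max 50 uM), analysed relative to DMSO.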
# human Phosphodiesterase 10 (PDE10), PDE10A (gene 10846), sequence (Q9Y233 whole entry, looked up): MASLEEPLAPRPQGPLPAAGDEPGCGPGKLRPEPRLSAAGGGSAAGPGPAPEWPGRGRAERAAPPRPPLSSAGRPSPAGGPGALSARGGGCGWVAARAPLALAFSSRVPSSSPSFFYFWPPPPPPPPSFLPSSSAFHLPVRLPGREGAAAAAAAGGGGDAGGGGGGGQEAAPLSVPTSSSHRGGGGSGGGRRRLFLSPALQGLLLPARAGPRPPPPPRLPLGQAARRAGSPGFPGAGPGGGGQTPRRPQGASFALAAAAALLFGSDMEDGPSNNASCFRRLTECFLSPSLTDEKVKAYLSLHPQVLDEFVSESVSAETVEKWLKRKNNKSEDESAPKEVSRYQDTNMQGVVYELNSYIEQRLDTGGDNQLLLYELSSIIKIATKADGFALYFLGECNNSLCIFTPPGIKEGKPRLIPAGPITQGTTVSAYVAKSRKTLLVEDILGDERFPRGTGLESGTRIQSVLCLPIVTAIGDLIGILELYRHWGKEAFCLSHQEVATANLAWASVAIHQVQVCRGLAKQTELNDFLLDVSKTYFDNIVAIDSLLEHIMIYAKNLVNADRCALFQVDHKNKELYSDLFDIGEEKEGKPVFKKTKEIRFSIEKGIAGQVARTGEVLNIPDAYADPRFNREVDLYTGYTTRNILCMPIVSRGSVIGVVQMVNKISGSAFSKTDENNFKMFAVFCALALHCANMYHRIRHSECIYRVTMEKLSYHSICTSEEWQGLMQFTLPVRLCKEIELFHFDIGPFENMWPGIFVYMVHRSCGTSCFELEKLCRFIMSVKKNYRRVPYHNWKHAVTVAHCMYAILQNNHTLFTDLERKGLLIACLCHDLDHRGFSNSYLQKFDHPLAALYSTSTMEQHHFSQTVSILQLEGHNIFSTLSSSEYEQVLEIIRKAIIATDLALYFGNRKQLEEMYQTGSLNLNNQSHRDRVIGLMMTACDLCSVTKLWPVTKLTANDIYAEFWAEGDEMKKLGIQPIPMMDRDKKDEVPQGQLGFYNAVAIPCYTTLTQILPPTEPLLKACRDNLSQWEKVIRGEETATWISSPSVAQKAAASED
row,Compound,outcome
1,C/C=C/C=C/C(=O)O,inactive
2,CCCCOC(=O)CCCCC(=O)OCCCC,inactive
3,CC(C)(O)c1ccc(CNC(=O)c2cccnc2Oc2ccc(F)cc2)cc1,inactive
4,COc1ccc(OC(F)(F)F)cc1CN[C@H]1CCCN[C@H]1c1ccccc1,inactive

# Target: human Protein Phosphatase, Mg2+/Mn2+ Dependent 1A (PPM1A), PPM1A (gene 5494) (UniProt P35813)
# Assay: NVS_ENZ_hPPM1A: NovaScreen (NVS) Enzymatic Assay for human Protein Phosphatase, Mg2+/Mn2+ Dependent 1A (PPM1A) (AID 2283198)
# Outline: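 Primary screen in duplicate at 25 uM, with actives then titrated to a maximum of 50 uM. Recombinant PPM1A dephosphorylation of fluorescent substrate measured at 1 h, with substrate and product separated by mobility shift; inhibition fitted against DMSO.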
# human Protein Phosphatase, Mg2+/Mn2+ Dependent 1A (PPM1A), PPM1A (gene 5494), sequence (P35813 whole entry, looked up): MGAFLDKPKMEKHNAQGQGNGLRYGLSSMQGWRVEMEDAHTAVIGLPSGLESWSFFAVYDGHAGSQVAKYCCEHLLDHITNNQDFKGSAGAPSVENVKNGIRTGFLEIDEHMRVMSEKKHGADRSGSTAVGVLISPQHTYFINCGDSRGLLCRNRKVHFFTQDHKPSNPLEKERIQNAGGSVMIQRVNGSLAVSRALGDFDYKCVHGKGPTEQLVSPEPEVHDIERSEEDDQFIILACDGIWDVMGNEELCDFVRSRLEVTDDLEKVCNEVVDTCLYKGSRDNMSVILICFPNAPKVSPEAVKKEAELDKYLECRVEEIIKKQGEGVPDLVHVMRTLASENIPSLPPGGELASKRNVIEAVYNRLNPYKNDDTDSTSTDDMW
row,Compound,outcome
1,CCCCCCCCCCCCCCCCO,inactive
2,CC(=O)OC1CC(C)OC(C)O1 (stereo not given),inactive
3,Cc1ccc(C(C)(C)C)c(O)c1,inactive
4,CSc1ccc(Oc2ccc(S(N)(=O)=O)cc2CN(C)C)cc1C,inactive

# Target: human Protein Tyrosine Phosphatase Non-receptor Type 1 (PTPN1), PTPN1 (gene 5770) (UniProt P18031)
# Assay: NVS_ENZ_hPTPN1: NovaScreen (NVS) Enzymatic Assay for human Protein Tyrosine Phosphatase Non-receptor Type 1 (PTPN1) (AID 2283201)
# Procedure: NVS_ENZ_hPTPN1 is a biochemical, single-readout assay that uses extracted gene-proteins in a cell-free assay. Measurements were taken 1.33 hours after chemical dosing in a 384-well plate.NVS_ENZ_hPTPN1 is one of one assay component(s) measured or calculated from the NVS_ENZ_hPTPN1 assay. It is designed to make measurements of enzyme activity, a form of enzyme reporter, as detected with fluorescence intensity signals by Fluorescence and electrophoretic mobility shift technology.Data from the assay component NVS_ENZ_hPTPN1 was analyzed into 1 assay endpoint. This assay endpoint, NVS_ENZ_hPTPN1, was analyzed in the positive analysis fitting direction relative to DMSO as the negative control and baseline of activity. Using a type of enzyme reporter, loss-of-signal activity can be used to understand changes in the enzymatic activity as they relate to the gene PTPN1. Furthermore, this assay endpoint can be referred to as a primary readout, because this assay has produced multiple assay endpoints where this one serves a enzymatic activity function. To generalize the intended target to other relatable targets, this assay endpoint is annotated to the phosphatase intended target family, where the subfamily is non-receptor tyrosine phosphatase.
# Binding assays used specific radioligands (tritiated, iodinated) with non-radioactive competitive displacement ligands in agonist or antagonist protocols (as indicated) and various reference compounds and inhibitors to titrate specific binding to receptors and transporters. Most enzyme assays (CYPs, kinases, phosphatases, proteases, HDACs) used recombinant protein and specific substrates (fluorescence mostly, some colorimetric and radioactive) and inhibitors, followed by a biochemical separation of substrate and product. All assays for the biochemical HTS were initially run in duplicate at a single concentration (10 uM for CYP450 assays and 25 uM for all others). […]
# human Protein Tyrosine Phosphatase Non-receptor Type 1 (PTPN1), PTPN1 (gene 5770), sequence (P18031 whole entry, looked up): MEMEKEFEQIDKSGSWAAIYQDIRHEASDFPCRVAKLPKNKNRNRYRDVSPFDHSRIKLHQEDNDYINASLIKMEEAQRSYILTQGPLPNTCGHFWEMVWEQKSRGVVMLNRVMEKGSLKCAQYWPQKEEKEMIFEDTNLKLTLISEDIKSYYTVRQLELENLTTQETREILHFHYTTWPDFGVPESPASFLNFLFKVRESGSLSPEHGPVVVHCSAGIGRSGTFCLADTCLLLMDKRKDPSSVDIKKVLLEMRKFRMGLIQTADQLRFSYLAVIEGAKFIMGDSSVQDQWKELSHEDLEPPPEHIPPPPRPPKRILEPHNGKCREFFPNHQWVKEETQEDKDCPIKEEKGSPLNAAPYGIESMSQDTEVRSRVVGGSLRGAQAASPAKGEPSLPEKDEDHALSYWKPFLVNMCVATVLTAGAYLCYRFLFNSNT
row,Compound,outcome
1,CCCCC(CC)COP(=O)(OCC(CC)CCCC)OCC(CC)CCCC (stereo not given),inactive
2,NCCOCCOCCN,inactive
3,O=C(NS(=O)(=O)/C=C/c1cccs1)c1ccc(F)cc1Br,inactive
